Data on 40 molecules can be found in PubChem BioAssay (EPA / NIEHS).

Calls of active or inactive are those of the source. How the source made its calls: active means hit-call score of the fitted dose curve at least 0.9, where 1 is the maximum; inactive means score below 0.9.

Read-out in the experiment: ABC Transporter (ABCB1), ABCB1 (gene 5243)
Briefly: LTEA_HepaRG_ABCB1: Life Technologies and Expression Analysis (LTEA) Assay for ABC Transporter (ABCB1) using HepaRG (AID 2283460). Particulars: mRNA level, 48 h; actives raise or lower the signal. The procedure: LTEA_HepaRG is a cell based, multiplexed-readout assay that uses HepaRG, a human liver cell line, with measurements taken at 48 hours after chemical dosing on a 96-well plate.LTEA_HepaRG_ABCB1 is one of 102 assay component(s) measured in the LTEA HepaRG cell culture assay. It is a marker of Steatosis/NR mediated transport.Data from the assay component LTEA_HepaRG_ABCB1 was analyzed into 1 endpoint. This assay endpoint, LTEA_HepaRG_ABCB1, was analyzed with bidirectional fitting relative to DMSO as the negative control and baseline of activity. Using a type of inducible reporter, measures of mRNA induction for gain or loss-of-signal activity can be used to understand regulation of transcription factor activity. To generalize the intended target to other relatable targets, this assay endpoint is annotated to the transporter intended target family, where the subfamily is ABC transporter.
A total of 1060 chemcials from the ToxCast library were tested in eight-point concentration-response experiments. Cell culture and cytotoxicity assays were conducted at Thermo Fisher Scientific's Custom Services facility (Madison, WI). A single lot of human HepaRG cells (Thermo Fisher Scientific, Frederick, MD) was used for the cell culture experiments. 96-well format collagen type I coated plates of human HepaRG cells were prepared using established methods. Briefly, cryopreserved HepaRG cells were thawed, plated at a density of approximately 100,000 cells/well in HepaRG Thaw, Plate, and General Purpose media (HPRG770, Thermo Fisher Scientific), and incubated for 48 hours. 0.5% DMSO was selected as vehicle control to balance the requisite need of DMSO in HepaRG cultures to maintain differentiation (for example, baseline metabolism, proportions of hepatocytes vs. cholangiocytes), while enabling further hepatic receptor pathway activation (for example, PXR and CAR) in response to chemical exposure. 48 hours after plating, the culture medium was replaced with HepaRG Serum-Free Incudtion Media. Cells were exposed to each test chemical in duplicate and maintained in CO2 incubators for another 48 hours. Chemical plates were thawed to room temperature and 200x concentrations of treatment groups were prepared. 8-point conentration-reponse curves were made with the highest exposure at 100 uM, followed by half-log dilutions, all in 0.5% DMSO. Each test plate contained variouse controls, induction positive controls (1mM phenobarbital), cytotoxicity positive controls ([…] aflatoxin B1), vehicle controls (0.5% DMSO), and total lysis controls (0.5% DMSO). Cell morphology images were taken using an Essen IncuCyte FLR automated microscope, with six 96-well plates imaged in about 24 minutes. Images were captured and exported and JPEG files. Spent culture media was transfered to black-well plates for the LDH assay, and remaining media was sorted at -80 C for later use. Cells were treated with RLT buffer and frozen until shipped for gene expression analysis. Total RNA was isolated from the cell suspension in 75 uL of Buffer RLT (Qiagen, Germantown, MD 20874) by Quintiles/Expression Analysis (Durham, NC) using a custom isolation procedure. Total RNA from each plate well was transferred to a preamplification plate. Fluidigm's 96.96 Dynamic ArrayTM (Fluidigm, Amsterdam, the Netherlands) technology was used for gene expression analyses by quantitative reverse transcription polymerase chain reaction (qRT-PCR, performed by Quintiles/Expression Analysis, Durham, NC)89. Standard TaqManTM Assays (Applied Biosystems/ThermoFisher Scientific, Foster City, CA) were used to assess the expression of 93 genes selected based on their selectivity and sensitivity to important hepatic receptors known to be modulated by environmental chemicals; importance in human hepatocyte functionality; and hepatotoxicity. […]
For the molecule `On1ccccc1=S`, the call was inactive.
On the same count and under the same terms, then `CCCCC(CC)COC(=O)CCCCCCCCC(=O)OCC(CC)CCCC` (stereo not given), with “inactive”; and `CC(O)CN(CCN(CC(C)O)CC(C)O)CC(C)O` (stereo not given), with “inactive”.
As to `O=C(CCCCCCCCc1cccnc1)N1CCC(C=C(c2ccccc2)c2ccccc2)CC1`, the AC50 (as a rule, the concentration at which the activity in the assay is half-maximal) was 30.7 µM (active).
`O=C(O)CCN(C1(C(=O)NO)CCCC1)S(=O)(=O)c1ccc(Oc2ccc(F)cc2)cc1`: the molecule was called inactive.
Same read-out and setting: then `C1N2CN3CN1CN(C2)C3`, with “inactive”.
Still for that read-out and setting: then `O=C1CCC(N2C(=O)c3ccccc3C2=O)C(=O)N1` (stereo not given), with “inactive”; and `O=C1OC(=O)C2C3C=CC(C3)C12` (stereo not given), with “inactive”; and `COC(=O)CC(=O)OC`, with “inactive”.
For `CC(=O)OCCC(C)C`, the outcome was inactive.
As for `COc1ccc2sc(C(=O)Nc3nnn[nH]3)c(OC(C)C)c2c1`, the result was inactive.
With `Fc1ccccc1[C@@H](F)COC1CCC(Nc2ncnc3[nH]ncc23)CC1` (stereo not given in full), the half-maximal activity concentration (AC50) was 50 µM (active).
For the molecule `Cc1c(-c2cccnc2)c2ccccc2n1CCCCC(=O)O`, the call was inactive.
The same measure, in the same setting: the value for `CCCCC(CC)COC(=O)c1ccc(C(=O)OCC(CC)CCCC)cc1` (stereo not given) was “inactive”.
Same read-out and setting: the value for `Cc1ccc(C)c(O)c1` was “inactive”; that for `O=C1CCCCCN1` was “inactive”; that for `CC[C@H]1CC[C@H](NCc2cc3c(cc2OC)[C@H]2C[C@H]2C(=O)N3C)[C@H](c2ccccc2)N1` was “inactive”.
`CC(C)CC(C)(O)C#CC(C)(O)CC(C)C` (stereo not given): the AC50 is 16.7 µM (active).
Regarding `CCCCCCCCO`, the outcome was inactive.
Same read-out and setting: the value for `Oc1ccc2c(c1)-c1ccccc1C2` was “inactive”.
Consider `CCOCCO`, for which the molecule was called inactive.
On the same count and under the same terms, the value for `O=C(O)CC(O)C(=O)O` (stereo not given) was “inactive”; that for `CC[C@H]1OC(=O)[C@H](C)[C@@H](O[C@H]2C[C@@](C)(OC)[C@@H](O)[C@H](C)O2)[C@H](C)[C@@H](O[C@@H]2O[C@H](C)C[C@H](N(C)C)[C@H]2O)[C@](C)(O)C[C@@H](C)C(=O)[C@H](C)[C@@H](O)[C@]1(C)O` was “inactive”.
Same read-out and setting: then `O=C(O)c1cccc(Oc2ccccc2)c1`, with “inactive”; and `C=CC(=C)CCC=C(C)C`, with “inactive”; and `CCOC(=O)c1ccc(C2CCC(NC[C@H](O)COc3ccc(O)c(NS(C)(=O)=O)c3)CC2)cc1` (stereo not given in full), with “inactive”.
`COCCOc1cc2cc(C(=O)NC3CCN(C(C)C)CC3)n(CC(=O)Nc3ccc(Cl)cn3)c2cn1`: the AC50 was 20.6 µM (active).
As for `Clc1nc(Cl)c(Cl)c(Cl)c1Cl`, the molecule was classed as inactive.
On the same count and under the same terms, the value for `CCCCCCCCCCCCCCCO` was “inactive”.
Consider `O=P(OC(CCl)CCl)(OC(CCl)CCl)OC(CCl)CCl`, for which the AC50 is 78.8 µM (active).
Turning to `CC(C)=CCCC(C)=CC=O`, the call was inactive.
On the same count and under the same terms, then `CC1=CC(=O)CC(C)(C)C1`, with “inactive”.
Still for that read-out and setting: the value for `CCOC(=O)CC(CC(=O)OCC)(OC(C)=O)C(=O)OCC` was “inactive”.
Consider `O=C(O)c1cccc(N(Cc2cccnc2)c2ccc(OC(F)F)c(OC(F)F)c2)c1`, for which the AC50 is 50 µM (active).
With `CCNc1ccccc1`, the molecule was classed as inactive.
Same read-out and setting: then `Cn1cnc([N+](=O)[O-])c1Sc1ncnc2nc[nH]c12`, with “inactive”; and `CC(C)(O)c1coc(S(=O)(=O)NC(=O)Nc2c3c(cc4c2CCC4)CCC3)c1`, with “inactive”.
For `Cc1[nH]cnc1C[C@H]1CCc2c(C)c3ccccc3n2C1=O`, the AC50 is 68.5 µM (active).
For the molecule `CC(=O)OC[C@H]1O[C@@](COC(C)=O)(O[C@H]2O[C@H](COC(C)=O)[C@@H](OC(C)=O)[C@H](OC(C)=O)[C@H]2OC(C)=O)[C@@H](OC(C)=O)[C@@H]1OC(C)=O`, the call was inactive.
On the same count and under the same terms, the value for `Nc1nc2ncc(CNc3ccc(C(=O)N[C@@H](CCC(=O)O)C(=O)O)cc3)nc2c(=O)[nH]1` was “inactive”.
